For some assays here: Results with a measured potency or affinity are listed apart. Activity calls are given as the source filed them. Unless noted, the rule behind the calls is not given here.
These compounds were tested against Protein kinase 7 (PK7), Plasmodium falciparum 3D7 (PF3D7_0213400) (UniProt Q7YTF7) (assay: inhibition of Plasmodium PK7 catalytic activity – biochemical, TCAMS antimalarial set, Kinase-Glo luminescence (AID 1159587)). Conditions: recombinant PfPK7, Kinase-Glo ATP depletion luminescence.
Chain of Protein kinase 7 (PK7), Plasmodium falciparum 3D7 (PF3D7_0213400) (Q7YTF7 1-343): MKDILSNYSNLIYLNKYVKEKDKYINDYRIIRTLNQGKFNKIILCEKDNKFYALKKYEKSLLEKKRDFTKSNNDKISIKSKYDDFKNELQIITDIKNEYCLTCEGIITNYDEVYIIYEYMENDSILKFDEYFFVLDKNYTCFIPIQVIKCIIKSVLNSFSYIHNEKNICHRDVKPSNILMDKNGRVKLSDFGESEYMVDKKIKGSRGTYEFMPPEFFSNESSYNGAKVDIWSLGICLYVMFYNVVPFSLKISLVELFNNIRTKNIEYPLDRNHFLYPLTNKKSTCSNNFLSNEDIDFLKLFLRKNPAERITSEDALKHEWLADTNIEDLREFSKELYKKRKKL
With `CCc1nc2c(cnn2CC)c(NC2CCOCC2)c1CNC(=O)c1ccoc1C` the outcome was “inactive”. `CCOC(=O)c1cc(C(=O)NCCCCN2CCC(c3ccc(CC)cc3OCC)CC2)ccc1-c1ccc(C(F)(F)F)cc1` was tested, and the outcome was “inactive”. With `Cn1cnc2c(SCc3ccc(OCc4ccccc4)cc3)ncnc21` the outcome was “inactive”. With `COc1ccc(/C=C/C(=O)Nc2ccc(-c3ccncc3)cc2)cc1CCCN(C)C` the outcome was “inactive”. In the case of `C/C=C/COc1ccc2ccccc2c1CNCCCCCCCCNCc1c(OC/C=C/C)ccc2ccccc12`, the outcome is reported as “inactive”. With `N=c1c(C(=O)NCc2ccccc2)cc2c(=O)n3ccccc3nc2n1CCc1ccccc1` the outcome was “inactive”. With `CCOc1ccc2nc(C)cc(NN=Cc3cccc(F)c3)c2c1` the outcome was “inactive”. In the case of `Nc1nc2ncn(COC(COCc3ccccc3)COCc3ccccc3)c2c(=O)[nH]1` (tested in a mixture with another compound), the outcome is reported as “inactive”. For `N#Cc1cccc(NC(=O)c2cccc(S(=O)(=O)NC3CCN(CC4CCCCC4)C3)c2)c1` (stereo not given), the outcome was “inactive”. In the case of `O=C(COc1ccccc1)N(Cc1ccc(-c2ccc(CNC3Cc4ccccc4C3)cc2)cc1)C1CCNCC1`, the outcome is reported as “inactive”. `Cc1ccccc1CNc1noc(-c2sccc2Br)n1` was tested, and the outcome was “inactive”. In the case of `CCOC(=O)[C@H](Cc1cc([N+](=O)[O-])c(Oc2ccc(OC)c(Cc3ccc(OC)c(C(C)C)c3)c2)c([N+](=O)[O-])c1)NC(=O)C(F)(F)F`, the outcome is reported as “inactive”. With `CCC1N=C(N)N=C(N)N1OCc1ccc(Cl)c(Cl)c1` (stereo not given) the outcome was “inactive”. For `CC(C)(C)c1ccccc1OCCCON1C(N)=NC(N)=NC1(C)C`, the outcome was “inactive”. `COc1ccccc1-c1cccc2c(NC(=O)Nc3ccc4nccc(N5CCN(C)CC5)c4c3)ccnc12` was tested, and the outcome was “inactive”. With `CC(C)(C)c1ccc2nccc(Nc3cccc(O)c3)c2c1` the outcome was “inactive”. `CCc1cn2c3c(cc(C(=O)N[C@@H](Cc4cccc(Cl)c4)[C@H](O)CNC4CCOCC4)cc13)N(C)S(=O)(=O)CC2` was tested, and the outcome was “inactive”. `CC[C@H](C)CNC(=O)c1ccnc(-c2ccc(CN3CCC(N4CCCC4)CC3)cc2)c1` was tested, and the outcome was “inactive”. For `Cc1cccc(Nc2nc(C)cc(N3CCCN(CC4CCCCC4)CC3)n2)c1`, the outcome was “inactive”. With `CCCCN1CCN(c2cc(NS(=O)(=O)c3cccc(C(=O)Nc4ccc(C(F)(F)F)cc4)c3)ccc2OC)CC1` the outcome was “inactive”. `CCC1(CC)N=C(N)N=C(N)N1OCc1ccc(Cl)c(Cl)c1` was tested, and the outcome was “inactive”. `CNC(=O)C(C)N(c1ccc(Cl)cc1)c1nc(C(C)(C)C)cs1` (stereo not given) was tested, and the outcome was “inactive”. With `CCC[C@@H]([C@@H](CC(C)C)C(=O)N[C@@H](CCCCNC(=O)c1ccccn1)C(=O)Nc1nccs1)N(O)C=O` the outcome was “inactive”. For `CCN=C1NC2=C(CC(C(C)(C)C)CC2)C2(CCC(C(C)(C)C)CC2)S1` (stereo not given), the outcome was “inactive”. `C[C@@H]1CN(c2ncc(-c3ccc(CNC4Cc5ccccc5C4)cc3)cn2)C[C@H](C)N1` was tested, and the outcome was “inactive”. With `O=C(NCc1ccc(Cl)c(Cl)c1)c1cccc(C2CCCN(Cc3ccc4nc[nH]c4c3)C2)c1` (stereo not given) the outcome was “inactive”. With `Cc1ccc2c(Cl)c(C(=O)N3CC(C)OC(C)C3)sc2c1` (stereo not given) the outcome was “inactive”. With `COc1cccc(Nc2nc(N)c3ccccc3n2)c1` the outcome was “inactive”. For `Cc1c(CCNC(=O)CCCN2CC(C)CC(C)C2)c2ccccc2n1C` (stereo not given), the outcome was “inactive”. In the case of `COc1ccc2nccc([C@@H](O)CN3CCC(NC(=O)c4nc(Cl)c(Cl)c(N)c4Cl)CC3)c2c1`, the outcome is reported as “inactive”. With `O=C(c1cc(C(=O)NC2CCCCC2)c(=O)n(C2CCCCC2)c1)c1cc(F)ccc1O` the outcome was “inactive”. In the case of `O=C(Nc1cccc(CN2CCN(Cc3cccc(O)c3)CC2)c1)c1cc2ccccc2s1`, the outcome is reported as “inactive”. With `CC(C)C[C@H](NC(=O)c1cc2ccccc2s1)C(=O)N[C@H]1CCN(Cc2ccc(OCCCN(C)C)c(Cl)c2)C1` the outcome was “inactive”. In the case of `O=C(CCOc1ccccc1)NCC1CCCO1` (stereo not given), the outcome is reported as “inactive”. For `COc1ccccc1Nc1nc(C)cc(NCc2ccc(-n3ccnc3)cc2)n1`, the outcome was “inactive”. With `O=C(N[C@@H](CC1CCCCC1)C(=O)NCCN1CCCCC1)c1ccc(O)c(-c2ccc(Cl)c(Cl)c2)c1` the outcome was “inactive”. For `O=C(Nc1ccc(Cl)cc1)c1ccc(CN2CCCN(CC3CCCCC3)CC2)cc1`, the outcome was “inactive”. With `CCCc1cc(OC)c(CC2c3cccc(O)c3CCN2C)cc1OC` (stereo not given) the outcome was “inactive”. With `CCC1CCCCN1S(=O)(=O)c1ccc(OC)c(N2CCN(C(=O)C(Cl)(Cl)Cl)CC2)c1` (stereo not given) the outcome was “inactive”. For `Cc1cnc(Nc2cccc(CCN3CCOCC3)c2)nc1NC(C)C`, the outcome was “inactive”.

Each compound was assayed against Calcium-dependent protein kinase 4 (Plasmodium falciparum (isolate 3D7)) (UniProt Q8IBS5) (assay: PfCDPK4 kinase inhibitors, biochemical, TCAMS library (AID 1159588; cut-off not given, nearly all actives have IC50 up to about 0.91 µM)). Conditions: recombinant PfCDPK4, Kinase-Glo ATP depletion luminescence.
Chain of Calcium-dependent protein kinase 4 (Plasmodium falciparum (isolate 3D7)) (Q8IBS5 whole entry, looked up): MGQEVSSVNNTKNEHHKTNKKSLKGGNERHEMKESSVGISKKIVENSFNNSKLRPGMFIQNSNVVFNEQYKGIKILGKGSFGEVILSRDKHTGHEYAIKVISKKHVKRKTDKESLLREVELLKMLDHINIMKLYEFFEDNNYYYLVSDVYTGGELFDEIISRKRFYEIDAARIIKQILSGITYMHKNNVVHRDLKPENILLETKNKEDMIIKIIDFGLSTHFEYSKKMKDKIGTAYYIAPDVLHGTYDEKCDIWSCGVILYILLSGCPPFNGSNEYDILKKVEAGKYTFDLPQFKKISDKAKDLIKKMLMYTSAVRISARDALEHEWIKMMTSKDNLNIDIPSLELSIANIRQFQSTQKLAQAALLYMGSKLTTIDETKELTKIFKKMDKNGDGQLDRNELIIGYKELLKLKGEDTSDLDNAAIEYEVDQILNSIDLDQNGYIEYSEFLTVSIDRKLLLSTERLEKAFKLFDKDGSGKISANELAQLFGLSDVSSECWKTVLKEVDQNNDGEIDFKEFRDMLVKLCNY
For `CCc1nc2c(cnn2CC)c(NC2CCOCC2)c1CNC(=O)c1ccoc1C`, the outcome was “inactive”. `CCOC(=O)c1cc(C(=O)NCCCCN2CCC(c3ccc(CC)cc3OCC)CC2)ccc1-c1ccc(C(F)(F)F)cc1` was tested, and the outcome was “inactive”. For `Cn1cnc2c(SCc3ccc(OCc4ccccc4)cc3)ncnc21`, the outcome was “inactive”. `COc1ccc(/C=C/C(=O)Nc2ccc(-c3ccncc3)cc2)cc1CCCN(C)C` was tested, and the outcome was “inactive”. `C/C=C/COc1ccc2ccccc2c1CNCCCCCCCCNCc1c(OC/C=C/C)ccc2ccccc12` was tested, and the outcome was “inactive”. In the case of `N=c1c(C(=O)NCc2ccccc2)cc2c(=O)n3ccccc3nc2n1CCc1ccccc1`, the outcome is reported as “inactive”. In the case of `CCOc1ccc2nc(C)cc(NN=Cc3cccc(F)c3)c2c1`, the outcome is reported as “inactive”. With `Nc1nc2ncn(COC(COCc3ccccc3)COCc3ccccc3)c2c(=O)[nH]1` (tested in a mixture with another compound) the outcome was “inactive”. With `N#Cc1cccc(NC(=O)c2cccc(S(=O)(=O)NC3CCN(CC4CCCCC4)C3)c2)c1` (stereo not given) the outcome was “inactive”. For `O=C(COc1ccccc1)N(Cc1ccc(-c2ccc(CNC3Cc4ccccc4C3)cc2)cc1)C1CCNCC1`, the outcome was “inactive”. In the case of `Cc1ccccc1CNc1noc(-c2sccc2Br)n1`, the outcome is reported as “inactive”. `CCOC(=O)[C@H](Cc1cc([N+](=O)[O-])c(Oc2ccc(OC)c(Cc3ccc(OC)c(C(C)C)c3)c2)c([N+](=O)[O-])c1)NC(=O)C(F)(F)F` was tested, and the outcome was “inactive”. With `CCC1N=C(N)N=C(N)N1OCc1ccc(Cl)c(Cl)c1` (stereo not given) the outcome was “inactive”. In the case of `CC(C)(C)c1ccccc1OCCCON1C(N)=NC(N)=NC1(C)C`, the outcome is reported as “inactive”. With `COc1ccccc1-c1cccc2c(NC(=O)Nc3ccc4nccc(N5CCN(C)CC5)c4c3)ccnc12` the outcome was “inactive”. With `CC(C)(C)c1ccc2nccc(Nc3cccc(O)c3)c2c1` the outcome was “inactive”. `CCc1cn2c3c(cc(C(=O)N[C@@H](Cc4cccc(Cl)c4)[C@H](O)CNC4CCOCC4)cc13)N(C)S(=O)(=O)CC2` was tested, and the outcome was “inactive”. `CC[C@H](C)CNC(=O)c1ccnc(-c2ccc(CN3CCC(N4CCCC4)CC3)cc2)c1` was tested, and the outcome was “inactive”. With `Cc1cccc(Nc2nc(C)cc(N3CCCN(CC4CCCCC4)CC3)n2)c1` the outcome was “inactive”. With `CCCCN1CCN(c2cc(NS(=O)(=O)c3cccc(C(=O)Nc4ccc(C(F)(F)F)cc4)c3)ccc2OC)CC1` the outcome was “inactive”. In the case of `CCC1(CC)N=C(N)N=C(N)N1OCc1ccc(Cl)c(Cl)c1`, the outcome is reported as “inactive”. In the case of `CNC(=O)C(C)N(c1ccc(Cl)cc1)c1nc(C(C)(C)C)cs1` (stereo not given), the outcome is reported as “inactive”. With `CCC[C@@H]([C@@H](CC(C)C)C(=O)N[C@@H](CCCCNC(=O)c1ccccn1)C(=O)Nc1nccs1)N(O)C=O` the outcome was “inactive”. With `CCN=C1NC2=C(CC(C(C)(C)C)CC2)C2(CCC(C(C)(C)C)CC2)S1` (stereo not given) the outcome was “inactive”. `C[C@@H]1CN(c2ncc(-c3ccc(CNC4Cc5ccccc5C4)cc3)cn2)C[C@H](C)N1` was tested, and the outcome was “inactive”. `O=C(NCc1ccc(Cl)c(Cl)c1)c1cccc(C2CCCN(Cc3ccc4nc[nH]c4c3)C2)c1` (stereo not given) was tested, and the outcome was “inactive”. `Cc1ccc2c(Cl)c(C(=O)N3CC(C)OC(C)C3)sc2c1` (stereo not given) was tested, and the outcome was “inactive”. `COc1cccc(Nc2nc(N)c3ccccc3n2)c1` was tested, and the outcome was “inactive”. With `Cc1c(CCNC(=O)CCCN2CC(C)CC(C)C2)c2ccccc2n1C` (stereo not given) the outcome was “inactive”. In the case of `COc1ccc2nccc([C@@H](O)CN3CCC(NC(=O)c4nc(Cl)c(Cl)c(N)c4Cl)CC3)c2c1`, the outcome is reported as “inactive”. For `O=C(c1cc(C(=O)NC2CCCCC2)c(=O)n(C2CCCCC2)c1)c1cc(F)ccc1O`, the outcome was “inactive”. With `O=C(Nc1cccc(CN2CCN(Cc3cccc(O)c3)CC2)c1)c1cc2ccccc2s1` the outcome was “inactive”. With `CC(C)C[C@H](NC(=O)c1cc2ccccc2s1)C(=O)N[C@H]1CCN(Cc2ccc(OCCCN(C)C)c(Cl)c2)C1` the outcome was “inactive”. For `O=C(CCOc1ccccc1)NCC1CCCO1` (stereo not given), the outcome was “inactive”. In the case of `COc1ccccc1Nc1nc(C)cc(NCc2ccc(-n3ccnc3)cc2)n1`, the outcome is reported as “inactive”. `O=C(N[C@@H](CC1CCCCC1)C(=O)NCCN1CCCCC1)c1ccc(O)c(-c2ccc(Cl)c(Cl)c2)c1` was tested, and the outcome was “inactive”. With `O=C(Nc1ccc(Cl)cc1)c1ccc(CN2CCCN(CC3CCCCC3)CC2)cc1` the outcome was “inactive”. For `CCCc1cc(OC)c(CC2c3cccc(O)c3CCN2C)cc1OC` (stereo not given), the outcome was “inactive”. With `CCC1CCCCN1S(=O)(=O)c1ccc(OC)c(N2CCN(C(=O)C(Cl)(Cl)Cl)CC2)c1` (stereo not given) the outcome was “inactive”. In the case of `Cc1cnc(Nc2cccc(CCN3CCOCC3)c2)nc1NC(C)C`, the outcome is reported as “inactive”.
